In PubChem BioAssay (EPA / NIEHS) one finds AC50 and outcome data, which are given here for eleven molecules.

Inconclusive results are not listed. Active and inactive are the calls of the source. How the source made its calls, unless noted: active means hit-call score of the fitted dose curve at least 0.9, where 1 is the maximum; inactive means score below 0.9.

Assay [1] deals with Nuclear respiratory factor 1 (Homo sapiens) (UniProt Q16656). Kind of assay: ATG_NRF1_CIS: Attagene CIS-FACTORIAL HepG2 Assay for human Nuclear Respiratory Factor 1 (NRF1) Orphan Gene (AID 2282987). As to conditions: HepG2 NRF1 cis-element reporter, Attagene multiplex; actives raise or lower the signal. The method, boiled down:
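Cells (HepG2, transient MRTU transfection) are exposed to compound for 24 h, then RNA isolated and reporter mRNA amplified and fluorescently labelled. Fragments are separated by capillary electrophoresis; signal change is fitted bidirectionally relative to DMSO.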

Assay [2] can be described thus: ATG_NFI_CIS: Attagene CIS-FACTORIAL HepG2 Assay for human Nuclear Factor I (NFI) (AID 2282989). As to conditions: HepG2 cis-regulatory reporter, NFI response element transcription; actives raise or lower the signal. The essentials:
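HepG2, transient MRTU, 24 h exposure; RNA→cDNA→PCR→FAM label→HpaI→CE fluorescence. Bidirectional fit, DMSO = baseline.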

In assay [3] the target is Myc proto-oncogene protein (Homo sapiens) (UniProt P01106). Kind of assay: ATG_Myc_CIS: Attagene CIS-FACTORIAL HepG2 Assay for human Myelocytomatosis (Myc) Proto-Oncogene Transcription Factor (AID 2282990). As to conditions: HepG2, Attagene cis-reporter transcription factor activity; actives raise or lower the signal. The method, boiled down: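 After 24 h chemical treatment of HepG2 cells carrying multiplexed cis-regulated reporter constructs, reporter transcripts quantified by RT-PCR and capillary electrophoresis of fluorescent fragments. Gain or loss fitted against DMSO baseline.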
Myc proto-oncogene protein (Homo sapiens), sequence (P01106 whole entry, looked up, the tested form may be a part): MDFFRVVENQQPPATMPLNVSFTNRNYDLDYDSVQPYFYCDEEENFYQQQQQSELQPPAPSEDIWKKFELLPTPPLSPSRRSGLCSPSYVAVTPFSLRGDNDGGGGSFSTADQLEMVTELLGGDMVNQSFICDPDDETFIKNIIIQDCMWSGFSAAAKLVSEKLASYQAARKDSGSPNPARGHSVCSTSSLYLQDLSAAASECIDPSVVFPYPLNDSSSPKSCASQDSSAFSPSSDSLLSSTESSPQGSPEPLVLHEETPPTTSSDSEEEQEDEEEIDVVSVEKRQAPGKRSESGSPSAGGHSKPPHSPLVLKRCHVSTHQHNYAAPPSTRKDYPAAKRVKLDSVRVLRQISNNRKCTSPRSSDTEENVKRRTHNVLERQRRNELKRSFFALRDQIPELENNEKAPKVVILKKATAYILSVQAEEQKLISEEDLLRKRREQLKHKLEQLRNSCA

Assay [4] is described as follows: ATG_NF_kB_CIS: Attagene CIS-FACTORIAL HepG2 Assay for human Nuclear Factor Kappa B (NF-kB) (AID 2282991). As to conditions: HepG2 Attagene cis-factorial NF-kB reporter mRNA; actives raise or lower the signal. The essentials: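 Measures mRNA induction of an NF-kB-responsive cis-element reporter in HepG2 cells transfected with multiple reporter units, sampled 24 h post-dosing; quantified by fluorescence after RT-PCR and capillary electrophoresis, fitted for activation or inhibition against DMSO.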

Assay [5] in a line: ATG_NRF2_ARE_CIS: Attagene CIS-FACTORIAL HepG2 Assay for human Nuclear Factor Erythroid 2 Related Factor 2 (NFR2) response to Antioxidant Response Elements (ARE) (AID 2282992). As to conditions: HepG2 Attagene ARE/NRF2 reporter, transcription factor activity; actives raise or lower the signal. The essentials:
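Endogenous transcription factor activity read out as reporter transcript levels (RT-PCR plus capillary electrophoresis, fluorescence) in transiently transfected HepG2 cells. Measured at 24 h after dosing; gain or loss of signal fitted versus DMSO.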

Assay [6] is described as follows: ATG_Oct_MLP_CIS: Attagene CIS-FACTORIAL HepG2 Assay for human Octamer-Binding Transcription Factor (Oct) (AID 2282993). As to conditions: HepG2 Attagene cis-factorial Oct reporter, mRNA; actives raise or lower the signal. The method, boiled down: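 Multiplexed cis-reporter assay in human liver HepG2 cells, 24 h incubation. Reporter RNA amplified and labelled, then resolved by capillary electrophoresis; DMSO serves as negative control and baseline.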

Assay [7] addresses Cellular tumor antigen p53 (Homo sapiens) (UniProt P04637). Briefly: ATG_p53_CIS: Attagene CIS-FACTORIAL HepG2 Assay for human p53 Transcription Factor (AID 2282994). As to conditions: HepG2 p53 cis-element reporter, Attagene mRNA; actives raise or lower the signal. The method, boiled down:
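Endogenous p53 activity read in transiently transfected HepG2 from a cis-element-driven reporter transcript after 24 h exposure. RNA reverse-transcribed, PCR-amplified, fluorescently labelled and sized by capillary electrophoresis; gain or loss fitted against DMSO baseline.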

For assay [8], the target named is human Peroxisome Proliferator-activated Receptor delta (PPARd), PPARD (gene 5467) (UniProt Q03181). Briefly: ATG_PPARd_TRANS: Attagene TRANS-FACTORIAL HepG2 Assay for human Peroxisome Proliferator-activated Receptor delta (PPARd) (AID 2283002; active means hit-call score of the fitted dose curve at least 0.9, where 1 is the maximum). The method, boiled down:
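Read-out is induced reporter mRNA, quantified by RT-PCR with fluorescent labelling and capillary electrophoresis after 24 h dosing. Cells are HepG2 transiently carrying multiple GAL4-UAS reporter units driven by exogenous NR-GAL4 chimeras; DMSO serves as baseline.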

Assay [9] concerns the target Nuclear receptor subfamily 1 group I member 2 (Homo sapiens) (UniProt O75469). Kind of assay: ATG_PXR_TRANS: Attagene TRANS-FACTORIAL HepG2 Assay for human Pregnane X Receptor (PXR) (AID 2283008; active means hit-call score of the fitted dose curve at least 0.9, where 1 is the maximum). The essentials:
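Transactivation by exogenous PXR–GAL4 fusion measured as reporter transcript induction after 24 h compound treatment of transfected human HepG2 cells. Read-out via RT-PCR and capillary electrophoresis of labelled fragments, fitted upward relative to DMSO.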

For assay [10], the target named is Peroxisome proliferator-activated receptor gamma (Homo sapiens) (UniProt P37231). Briefly: ATG_PPARg_TRANS: Attagene TRANS-FACTORIAL HepG2 Assay for human Peroxisome Proliferator-activated Receptor-gamma (PPARg) (AID 2283007; active means hit-call score of the fitted dose curve at least 0.9, where 1 is the maximum). The method, boiled down: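 Gain-of-signal endpoint relative to DMSO, derived from reporter mRNA levels quantified by RT-PCR and capillary electrophoresis. Cells were HepG2 transiently expressing a chimeric NR-Gal4 construct with GAL4-UAS reporters, exposed to chemicals for 24 h.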
Peroxisome proliferator-activated receptor gamma (Homo sapiens), sequence (P37231 whole entry, looked up, the tested form may be a part): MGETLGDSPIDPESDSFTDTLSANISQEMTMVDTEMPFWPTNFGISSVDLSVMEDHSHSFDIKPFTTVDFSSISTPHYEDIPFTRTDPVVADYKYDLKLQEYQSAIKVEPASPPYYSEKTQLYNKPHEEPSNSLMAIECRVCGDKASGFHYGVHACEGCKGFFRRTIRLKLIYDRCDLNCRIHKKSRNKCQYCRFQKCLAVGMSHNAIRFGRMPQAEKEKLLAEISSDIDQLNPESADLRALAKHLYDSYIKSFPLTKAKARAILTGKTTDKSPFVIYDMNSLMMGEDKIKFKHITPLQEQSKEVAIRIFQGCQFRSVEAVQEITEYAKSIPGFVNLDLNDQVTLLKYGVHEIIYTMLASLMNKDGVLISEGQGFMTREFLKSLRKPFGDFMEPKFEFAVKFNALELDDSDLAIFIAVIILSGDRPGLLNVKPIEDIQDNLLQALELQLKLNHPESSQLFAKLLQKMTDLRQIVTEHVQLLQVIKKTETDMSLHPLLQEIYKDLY

The target of assay [11] is human Peroxisome Proliferator-activated Receptor alpha (PPARa), PPARA (gene 5465) (UniProt Q07869). Briefly: ATG_PPARa_TRANS: Attagene TRANS-FACTORIAL HepG2 Assay for human Peroxisome Proliferator-activated Receptor alpha (PPARa) (AID 2283001; active means hit-call score of the fitted dose curve at least 0.9, where 1 is the maximum;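 on AC50: potency for gain of reporter signal over DMSO so agonist or activator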). The method, boiled down: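 Transfected HepG2 cells treated with test chemical for 24 h. RNA isolated, reverse-transcribed with oligo(dT), PCR-amplified, FAM-labelled and HpaI-digested. Fragments sized by capillary electrophoresis; gain-of-signal fit relative to DMSO.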
human Peroxisome Proliferator-activated Receptor alpha (PPARa), PPARA (gene 5465), sequence (Q07869 whole entry, looked up, the tested form may be a part): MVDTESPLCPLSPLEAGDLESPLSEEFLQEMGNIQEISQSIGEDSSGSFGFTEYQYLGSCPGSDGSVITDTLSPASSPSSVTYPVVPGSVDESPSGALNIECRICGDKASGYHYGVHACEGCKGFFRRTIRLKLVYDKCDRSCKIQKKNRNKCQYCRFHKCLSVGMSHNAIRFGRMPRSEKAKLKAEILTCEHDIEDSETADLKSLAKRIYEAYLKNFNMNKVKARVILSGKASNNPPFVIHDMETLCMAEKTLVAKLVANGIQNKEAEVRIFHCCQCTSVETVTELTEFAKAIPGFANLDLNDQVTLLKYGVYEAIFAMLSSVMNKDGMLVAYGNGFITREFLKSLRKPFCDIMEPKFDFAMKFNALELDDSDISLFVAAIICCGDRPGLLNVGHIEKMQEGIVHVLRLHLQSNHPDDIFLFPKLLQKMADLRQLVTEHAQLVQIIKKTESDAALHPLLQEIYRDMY

For assay [12], the target named is Retinoic acid receptor alpha (Homo sapiens) (UniProt P10276). Briefly: ATG_RARa_TRANS: Attagene TRANS-FACTORIAL HepG2 Assay for human Retinoic Acid Receptor alpha (RARa) (AID 2283005; active means hit-call score of the fitted dose curve at least 0.9, where 1 is the maximum). The essentials:
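Reporter transcripts, measured by RT-PCR with fluorescent labeling and capillary electrophoresis after 24 h dosing, reflect activity of an exogenous human RARa–GAL4 fusion in transiently transfected HepG2. Fitted for increase relative to DMSO.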

Assay [13] has as its target human Retinoic Acid Receptor beta (RARb), RARB (gene 5915) (UniProt P10826). Kind of assay: ATG_RARb_TRANS: Attagene TRANS-FACTORIAL HepG2 Assay for human Retinoic Acid Receptor beta (AID 2283004; active means hit-call score of the fitted dose curve at least 0.9, where 1 is the maximum). The method, boiled down: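 HepG2 cells transiently transfected with multiplexed GAL4-UAS reporter units expressing chimeric NR–Gal4 fusions; 24 h compound exposure. Reporter mRNA quantified by RT-PCR, 6-FAM labelling, HpaI digestion and capillary electrophoresis; gain-of-signal fitted against DMSO baseline.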

human Peroxisome Proliferator-activated Receptor delta (PPARd), PPARD (gene 5467), sequence (Q03181 whole entry, looked up, the tested form may be a part): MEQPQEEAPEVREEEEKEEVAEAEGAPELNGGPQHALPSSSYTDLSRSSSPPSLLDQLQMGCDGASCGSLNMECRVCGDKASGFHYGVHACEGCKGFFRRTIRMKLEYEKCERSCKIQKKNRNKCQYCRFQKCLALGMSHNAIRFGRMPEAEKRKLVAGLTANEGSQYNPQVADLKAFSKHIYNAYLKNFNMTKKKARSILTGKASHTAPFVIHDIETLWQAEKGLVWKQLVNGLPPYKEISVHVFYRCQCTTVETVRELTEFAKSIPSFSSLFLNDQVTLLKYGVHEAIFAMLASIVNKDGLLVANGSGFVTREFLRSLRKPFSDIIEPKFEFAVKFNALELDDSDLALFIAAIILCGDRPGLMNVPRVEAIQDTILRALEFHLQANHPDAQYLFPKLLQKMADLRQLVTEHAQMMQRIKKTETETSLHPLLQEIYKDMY
Cellular tumor antigen p53 (Homo sapiens), sequence (P04637 whole entry, looked up): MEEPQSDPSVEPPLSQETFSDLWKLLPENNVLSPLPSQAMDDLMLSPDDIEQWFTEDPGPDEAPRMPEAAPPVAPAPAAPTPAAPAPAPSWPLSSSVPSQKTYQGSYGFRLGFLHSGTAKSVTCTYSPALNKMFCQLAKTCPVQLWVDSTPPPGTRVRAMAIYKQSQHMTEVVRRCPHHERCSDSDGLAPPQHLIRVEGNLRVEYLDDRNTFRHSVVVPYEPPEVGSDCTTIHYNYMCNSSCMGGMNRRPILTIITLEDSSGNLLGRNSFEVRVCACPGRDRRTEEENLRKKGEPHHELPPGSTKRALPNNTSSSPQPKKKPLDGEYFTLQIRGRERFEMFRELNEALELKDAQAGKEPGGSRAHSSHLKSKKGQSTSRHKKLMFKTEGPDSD
Nuclear receptor subfamily 1 group I member 2 (Homo sapiens), sequence (O75469 whole entry, looked up, the tested form may be a part): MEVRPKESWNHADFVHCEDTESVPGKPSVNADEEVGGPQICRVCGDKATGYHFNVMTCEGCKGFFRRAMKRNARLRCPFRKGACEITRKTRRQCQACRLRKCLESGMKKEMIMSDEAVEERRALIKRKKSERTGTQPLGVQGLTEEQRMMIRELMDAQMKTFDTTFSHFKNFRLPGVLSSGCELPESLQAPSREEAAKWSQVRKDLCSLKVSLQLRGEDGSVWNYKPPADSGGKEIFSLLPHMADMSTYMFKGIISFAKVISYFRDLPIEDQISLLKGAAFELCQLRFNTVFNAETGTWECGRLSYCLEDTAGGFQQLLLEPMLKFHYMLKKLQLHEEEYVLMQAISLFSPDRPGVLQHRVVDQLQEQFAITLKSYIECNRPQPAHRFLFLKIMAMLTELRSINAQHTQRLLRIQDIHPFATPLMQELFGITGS
Nuclear respiratory factor 1 (Homo sapiens), sequence (Q16656 whole entry, looked up, the tested form may be a part): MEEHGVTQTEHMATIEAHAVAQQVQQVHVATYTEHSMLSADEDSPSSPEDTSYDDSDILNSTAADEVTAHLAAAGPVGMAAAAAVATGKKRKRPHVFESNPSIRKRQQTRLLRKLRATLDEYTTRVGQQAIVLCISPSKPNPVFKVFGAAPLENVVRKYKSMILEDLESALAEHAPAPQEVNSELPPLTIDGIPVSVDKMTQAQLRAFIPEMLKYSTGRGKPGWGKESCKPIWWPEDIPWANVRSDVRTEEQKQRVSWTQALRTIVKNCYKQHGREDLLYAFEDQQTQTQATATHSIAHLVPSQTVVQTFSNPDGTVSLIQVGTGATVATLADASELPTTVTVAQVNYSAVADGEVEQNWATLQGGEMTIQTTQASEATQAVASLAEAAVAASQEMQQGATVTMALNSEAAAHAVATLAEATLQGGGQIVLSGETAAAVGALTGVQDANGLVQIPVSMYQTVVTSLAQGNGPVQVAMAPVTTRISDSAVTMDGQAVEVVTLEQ
human Retinoic Acid Receptor beta (RARb), RARB (gene 5915), sequence (P10826 whole entry, looked up, the tested form may be a part): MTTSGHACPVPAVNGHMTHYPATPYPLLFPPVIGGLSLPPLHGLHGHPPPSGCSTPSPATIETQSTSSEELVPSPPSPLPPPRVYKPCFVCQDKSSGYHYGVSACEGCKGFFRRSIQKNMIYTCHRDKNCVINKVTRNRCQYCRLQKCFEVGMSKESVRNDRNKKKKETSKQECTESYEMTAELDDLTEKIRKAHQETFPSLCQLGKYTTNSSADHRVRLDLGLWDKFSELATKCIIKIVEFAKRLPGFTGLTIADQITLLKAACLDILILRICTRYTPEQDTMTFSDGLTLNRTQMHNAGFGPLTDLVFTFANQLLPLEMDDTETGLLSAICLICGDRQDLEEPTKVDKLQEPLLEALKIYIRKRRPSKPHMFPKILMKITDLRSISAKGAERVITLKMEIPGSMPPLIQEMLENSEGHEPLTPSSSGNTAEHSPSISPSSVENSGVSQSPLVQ
Retinoic acid receptor alpha (Homo sapiens), sequence (P10276 whole entry, looked up, the tested form may be a part): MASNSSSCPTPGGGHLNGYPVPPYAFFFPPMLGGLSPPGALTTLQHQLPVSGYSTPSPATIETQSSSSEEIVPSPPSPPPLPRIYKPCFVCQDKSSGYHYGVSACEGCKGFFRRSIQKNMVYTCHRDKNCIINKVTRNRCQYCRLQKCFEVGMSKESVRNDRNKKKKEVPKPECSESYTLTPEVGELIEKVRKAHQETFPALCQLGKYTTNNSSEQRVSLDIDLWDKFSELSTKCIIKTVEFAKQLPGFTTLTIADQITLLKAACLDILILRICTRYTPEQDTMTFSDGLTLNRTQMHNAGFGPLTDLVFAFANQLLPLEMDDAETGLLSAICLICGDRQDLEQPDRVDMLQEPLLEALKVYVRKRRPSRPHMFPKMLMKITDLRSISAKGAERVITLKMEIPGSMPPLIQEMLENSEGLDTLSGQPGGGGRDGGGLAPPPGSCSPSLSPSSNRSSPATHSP

One may read the AC50 as the concentration at which the activity in the assay is half-maximal. Regarding `Clc1ccc(C2(Cn3cncn3)CC(Br)CO2)c(Cl)c1` (stereo not given), the AC50 is 47 µM (active) in [1], 26.9 µM (active) in assay [5] and 0.762 µM (active) in assay [9]. The result in assay [2], in assay [3], in assay [4], in assay [6], in assay [7] and in [8] was inactive.
For the molecule `Cc1cc(=O)[nH]o1`, the outcome in [1], in assay [2], in assay [3], in assay [4], in assay [5] and in assay [6] was inactive. The molecule was classed as inactive in [7], in assay [8], in [10] and in assay [9].
For `CCCCP(CCCC)CCCC`, the call in assay [1], in assay [2], in assay [3], in [4], in assay [5] and in assay [6] was inactive. Also, the molecule was called inactive in assay [7] and in assay [8]. In assay [9], the AC50 was 7.21 µM (active).
`Cc1cc(Cl)ccc1O[C@H](C)C(=O)O`: the call in assay [1], in assay [2], in assay [3], in [4], in assay [5] and in [6] was inactive. Also, the molecule was classed as inactive in assay [7], in assay [11], in [8] and in [9]. For the same molecule, in assay [10], the concentration at half-maximal activity (AC50) was 37.4 µM (active).
As for `CCOP(=O)(CN(CCO)CCO)OCC`, the result in assay [1], in [2], in assay [3], in assay [4], in assay [5] and in assay [6] was inactive. The call in assay [7], in assay [8] and in assay [12] was inactive.
For `N#CN=C(N)N`, the molecule was called inactive in assay [1], in assay [2], in assay [3], in [4], in [5] and in assay [6]. For the same molecule, the molecule was classed as inactive in assay [7], in [11], in [8] and in [9].
With `N#CCc1ccc(Cl)cc1`, the outcome in [1], in assay [2], in assay [3], in [4], in [5] and in assay [6] was inactive. In addition, the outcome in assay [7], in assay [8], in assay [10] and in assay [9] was inactive.
With `COP(=O)(OC)O/C(=C\Cl)c1cc(Cl)c(Cl)cc1Cl`, the AC50 in assay [1] is 66.2 µM (active); in [3] it was 180 µM (active); in assay [5] it was 25.8 µM (active); in assay [6], 27.6 µM (active); in assay [7], 161 µM (active); in assay [11], 64.8 µM (active). Besides, the AC50 in assay [10] is 10.8 µM (active); in assay [9] it was 0.862 µM (active). Besides, the call in [2], in assay [4] and in [8] was inactive.
`COc1ccc(OC)c(C=O)c1`: the molecule was classed as inactive in [1], in assay [2], in assay [3], in assay [4], in assay [5] and in assay [6]. For the same molecule, the result in [7], in assay [8] and in assay [10] was inactive. Moreover, in [9], the concentration at half-maximal activity (AC50) is 6.5 µM (active).
Turning to `CC(C#N)CCC#N` (stereo not given), the result in [1], in assay [2], in [3], in assay [4], in [5] and in assay [6] was inactive. Also, the molecule was classed as inactive in assay [7], in assay [8], in [13] and in assay [9].
Take `O=C/C=C/c1ccccc1`: the outcome in assay [1], in [2], in [3], in [4], in assay [6] and in [7] was inactive. The result in assay [11] and in assay [13] was inactive. The half-maximal activity concentration (AC50) in assay [5] is 30.8 µM (active); in [10], 28.7 µM (active); in assay [9], 12.1 µM (active).
